Screening results (PubChem)
Sampled rows, rich in hits. Any-hit rate of the full collection: about 8.7%.
hDAT+cocaine – changed hDAT dopamine uptake under cocaine IC80, either direction, primary screen, cocaine antagonist project, cell-based, LLC-PK1 hDAT, [14C]-dopamine uptake, MLSMR | Sodium-dependent dopamine transporter (Homo sapiens), Q01959 | LLC-PK1 hDAT cells, [14C]-dopamine uptake with cocaine IC80; actives deviate in either direction | B-score at 10 µM | 110,000 compounds, 1.3% hits | AID 449768, 2010;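 active = Z score or B-score, a plate-position-corrected score, falls beyond the plate's 99.7% confidence bounds, in either direction; inactive = both scores lie inside the 99.7% bounds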;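 also: scored against the spread of the other compound wells on the same plate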
PostGolgi ctrl – growth inhibition of yeast control strain, primary screen, counter-screen for post-Golgi transport modulator project | efflux-deficient yeast background strain, growth absorbance A615, 16 h | inhibition, % at 10 µM | 98,000 compounds, 5% hits | AID 738, 2007
TNAP act DEA – human TNAP enzyme activators, primary screen, biochemical, luminescent, intermediate phosphate acceptor level; purified TNAP, CDP-star luminescence, 100 mM DEA, 30 min; hits give high values; scale: 0 levamisole-inhibited, 1 vehicle-only enzyme; activation factor at 20 µM; 64,000 tested, under 10 active; AID 813, 2007;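 active = activation factor of at least 2 at 20 µM, relative to controls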
Smad3 FoxH1 inh – Smad3/FoxH1 peptide binding inhibitors, primary screen, biochemical, TR-FRET; Mothers against decapentaplegic homolog 3 (Homo sapiens), P84022; TR-FRET Smad3/Dy647-FoxH1 peptide binding, europium anti-His; inhibition, % at 25 µM; 88,000 compounds, 0.29% hits;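 active = compounds that reduce the energy-transfer binding signal between the protein and its labelled peptide by more than half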;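 also: 0% = Smad3 plus labelled peptide maximal FRET and 100% = peptide-only background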
PostGolgi yeast – phenotypic screen on post-Golgi transport, primary screen. 98,000 compounds, 0.9% hits. AID 739, 2007. inhibition, % at 10 µM. post-Golgi transport phenotypic cell assay;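 also: yeast cells grown in 1536-well plates; yeast grown about 18 h at 30C before absorbance read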
Cav3 T inh – Cav3.2 calcium influx blockers – cell-based, Fluo-4 calcium fluorescence, FDSS, MLSMR library, primary screen | Cav3.2-expressing cells; hits give low values | 100,000 compounds, 4% hits | AID 449739, 2010 | B-score at 10 µM;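 active = single-dose well whose peak fluorescence ratio is a statistical outlier from its plate by either plate-standardised score or position-corrected B-score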
Target sequence (O95180 whole entry, looked up): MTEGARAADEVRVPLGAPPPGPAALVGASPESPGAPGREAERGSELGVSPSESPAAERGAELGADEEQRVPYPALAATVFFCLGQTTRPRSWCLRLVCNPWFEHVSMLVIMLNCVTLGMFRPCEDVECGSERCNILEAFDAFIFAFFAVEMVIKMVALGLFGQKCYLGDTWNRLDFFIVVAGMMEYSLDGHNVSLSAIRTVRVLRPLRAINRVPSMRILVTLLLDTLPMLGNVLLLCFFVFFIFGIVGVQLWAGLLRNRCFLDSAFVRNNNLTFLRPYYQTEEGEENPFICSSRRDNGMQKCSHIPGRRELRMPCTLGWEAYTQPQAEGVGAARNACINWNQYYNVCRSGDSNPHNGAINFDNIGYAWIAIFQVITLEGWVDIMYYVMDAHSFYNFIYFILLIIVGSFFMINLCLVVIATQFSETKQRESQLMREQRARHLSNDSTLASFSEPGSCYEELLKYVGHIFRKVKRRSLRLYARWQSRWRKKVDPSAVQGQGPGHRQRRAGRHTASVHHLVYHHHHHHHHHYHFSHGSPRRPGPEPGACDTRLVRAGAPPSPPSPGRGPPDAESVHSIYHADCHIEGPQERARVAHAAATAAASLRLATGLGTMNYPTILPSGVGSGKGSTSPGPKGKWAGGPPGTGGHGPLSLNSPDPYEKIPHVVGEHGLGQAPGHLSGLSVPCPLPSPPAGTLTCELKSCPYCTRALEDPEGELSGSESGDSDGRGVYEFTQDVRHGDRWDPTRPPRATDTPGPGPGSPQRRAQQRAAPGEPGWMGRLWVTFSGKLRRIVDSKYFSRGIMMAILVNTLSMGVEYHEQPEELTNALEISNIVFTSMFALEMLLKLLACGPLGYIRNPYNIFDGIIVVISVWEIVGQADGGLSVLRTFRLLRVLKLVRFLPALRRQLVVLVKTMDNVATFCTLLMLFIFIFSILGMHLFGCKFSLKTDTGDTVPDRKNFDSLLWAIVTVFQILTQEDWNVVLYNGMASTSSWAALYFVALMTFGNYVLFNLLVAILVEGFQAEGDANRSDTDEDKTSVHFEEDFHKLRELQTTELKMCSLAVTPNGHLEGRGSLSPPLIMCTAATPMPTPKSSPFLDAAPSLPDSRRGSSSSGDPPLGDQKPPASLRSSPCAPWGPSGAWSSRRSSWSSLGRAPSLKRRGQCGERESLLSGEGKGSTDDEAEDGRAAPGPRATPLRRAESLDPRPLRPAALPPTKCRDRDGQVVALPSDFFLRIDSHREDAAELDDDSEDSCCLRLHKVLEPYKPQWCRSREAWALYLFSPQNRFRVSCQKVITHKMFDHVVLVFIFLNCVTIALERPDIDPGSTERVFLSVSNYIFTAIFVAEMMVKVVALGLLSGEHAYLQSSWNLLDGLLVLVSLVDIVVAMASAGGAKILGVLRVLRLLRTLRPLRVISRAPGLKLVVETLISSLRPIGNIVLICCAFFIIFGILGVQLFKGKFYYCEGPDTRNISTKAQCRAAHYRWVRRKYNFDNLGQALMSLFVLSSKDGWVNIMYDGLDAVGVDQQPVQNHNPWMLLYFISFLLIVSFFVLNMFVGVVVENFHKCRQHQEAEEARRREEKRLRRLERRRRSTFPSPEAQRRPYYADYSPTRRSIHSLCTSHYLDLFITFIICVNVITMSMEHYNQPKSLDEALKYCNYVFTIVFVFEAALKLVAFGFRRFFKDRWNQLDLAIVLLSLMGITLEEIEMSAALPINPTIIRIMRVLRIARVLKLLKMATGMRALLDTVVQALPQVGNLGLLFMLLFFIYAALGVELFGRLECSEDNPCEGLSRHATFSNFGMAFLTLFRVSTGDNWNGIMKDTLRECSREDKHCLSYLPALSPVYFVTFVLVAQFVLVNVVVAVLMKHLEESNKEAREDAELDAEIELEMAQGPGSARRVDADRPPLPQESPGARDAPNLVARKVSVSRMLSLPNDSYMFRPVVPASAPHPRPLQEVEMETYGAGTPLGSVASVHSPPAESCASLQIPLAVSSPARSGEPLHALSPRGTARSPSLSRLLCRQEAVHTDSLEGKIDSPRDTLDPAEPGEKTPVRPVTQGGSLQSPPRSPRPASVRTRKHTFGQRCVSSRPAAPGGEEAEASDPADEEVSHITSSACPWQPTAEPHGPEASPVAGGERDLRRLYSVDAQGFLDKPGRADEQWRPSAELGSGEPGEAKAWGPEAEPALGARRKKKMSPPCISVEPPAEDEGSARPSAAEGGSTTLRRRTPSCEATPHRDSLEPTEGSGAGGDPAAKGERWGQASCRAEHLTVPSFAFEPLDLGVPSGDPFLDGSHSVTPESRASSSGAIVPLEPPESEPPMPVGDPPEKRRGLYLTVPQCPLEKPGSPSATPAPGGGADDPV
Numbers without * were called inactive; . = not tested or not shown. Rule as the data show it, unless noted: active = inhibition above about 30%; inactive = the rest.

SMILES | hDAT+cocaine | PostGolgi ctrl | TNAP act DEA | Smad3 FoxH1 inh | PostGolgi yeast | Cav3 T inh
C(=NCCCN1CCOCC1)c1ccc2c(c1)OCO2 | 0.84 | 6 | 1.1 | -1 | -9 | 0.028
COc1ccc(C2C3=C(CCCC3=O)Nc3nc4ccccc4n32)c(OC)c1OC (configuration not stated) | . | . | 1 | -1 | . | .
CCCCn1c(-c2csc3ccccc23)n[nH]c1=S | . | 11 | . | . | -8 | .
CN(CC(CC(=O)Nc1nncs1)c1ccccc1)S(=O)(=O)c1ccccc1 (configuration not stated) | 1.8 | 6 | 1 | -6 | 5 | -2.4
COc1ccc(NS(=O)(=O)c2ccc3oc4ccccc4c3c2)cn1 | -0.17 | 47* | 0.9 | -11 | -3 | -4.1
CCCCn1nc2cc(C(=O)NC3CCCc4ccccc43)ccc2c1OCC (configuration not stated) | 0.78 | -4 | . | . | 5 | -0.96
CCc1nc2oc3ccccc3c(=O)c2c(=O)n1-c1ccccc1 | -0.23 | 30* | 0.9 | 9 | -6 | 0.032
O=C(O)c1cnc(-c2ccccc2)nc1Sc1cccc(Cl)c1 | 0.24 | 18 | . | . | 7 | -6.3*
c1ccc(N2CCN(c3ncnc4scc(-c5cccs5)c34)CC2)cc1 | 0.011 | 47* | 0.9 | -1 | -2 | -3.3
O=C(CN1CCN(c2ncc(C(F)(F)F)cc2Cl)CC1)N1CCN(c2ncc(C(F)(F)F)cc2Cl)CC1 | 0.47 | 30* | . | -7 | -4 | -3.2*
COc1cc(C)ccc1OCCCOc1cc(C)ccc1Cl | -0.22 | . | . | . | . | -0.91
COC(=O)/C(=C(/F)SCC(C)=O)C(F)(F)F | -0.55 | 4 | . | -4 | 2 | -0.29
c1ccc(Cn2cc(CSc3ccccc3)nn2)cc1 | 0.17 | . | . | . | . | -0.0058
COc1ccc(-c2nc(CS(=O)CC(=O)NCc3ccc4c(c3)OCO4)c(C)o2)cc1 (configuration not stated) | -1 | 5 | 1 | -9 | 2 | -1.3
COc1ccccc1-c1nnc2sc(-c3ccc(N(C)C)cc3)nn12 | . | . | 1.3 | . | . | .
CC(C)(C)CN1C(=O)C(=O)NC[C@@H]1Cc1ccc(O)cc1 | -1 | . | . | . | . | -0.0056
O=C(Nc1cc(Cl)cc(Cl)c1)C(NCCO)c1ccccc1 (configuration not stated) | -0.97 | 1 | . | -10 | 7 | 0.031
CCC1(C(=O)c2ccccc2)C2c3cc(Br)ccc3OC(=O)C21C(=O)N1CCOCC1 (configuration not stated) | -0.32 | 22 | . | . | -4 | -4.3*
O=C(CC(c1ccccc1)c1cc(Br)ccc1O)NCc1ccco1 (configuration not stated) | 2 | 5 | 0.9 | 4 | -5 | -9.9*
Cc1ccc(N2C(=S)N=C(Nc3ccccc3C)C23CCOC(C)(C)C3)cc1 (configuration not stated) | -1.8 | 20 | . | -8 | 1 | -6.1*
COc1ccc(-c2ccnc3nc(N4CCN(c5ccccc5)CC4)nn23)cc1 | 0.14 | 53* | . | . | -2 | -1.1
O=C1c2ccccc2-c2nc3ccccc3nc21 | -0.18 | 19 | . | 13 | 17 | 0.93
O=c1cc(N2CCCCC2)c(-c2ccccc2)nn1Cc1c(Cl)cccc1Cl | 0.77 | 46* | . | . | -4 | -0.22
CCCC(C)n1[nH]c(=O)cc1N (configuration not stated) | -2.8* | 2 | 1 | 0 | 2 | .
CCCC(=O)Nc1ccc(-c2nc3cc(C)ccc3o2)cc1 | 0.31 | 30* | 1 | 8 | 2 | -0.13
SMILES | hDAT+cocaine | PostGolgi ctrl | TNAP act DEA | Smad3 FoxH1 inh | PostGolgi yeast | Cav3 T inh
CCN(CCCNC(=O)CCc1nc(-c2ccc(OC)cc2)no1)c1cccc(C)c1 | 0.29 | 29 | 1 | 7 | -3 | -8.8*
Cc1ccc(CNC(=O)CCS(=O)(=O)c2cc(Br)cc3c2N(C(=O)C2CC2)CC3)o1 | -0.25 | 2 | 1.1 | -7 | -1 | 0.99
Cc1ccccc1N1C(=O)N(c2cccc(C(F)(F)F)c2)C2CS(=O)(=O)CC21 (configuration not stated) | -0.0028 | 39* | 1 | -1 | 6 | -0.61
OCCN(Cc1ccccc1)CC1CC2C=CC1C2 (configuration not stated) | -0.69 | 8 | 0.9 | 1 | 4 | 0.32
CC1CN(CC(=O)Nc2cccc(C(=O)Nc3cccc(C(F)(F)F)c3)c2)CC(C)O1 (configuration not stated) | -0.1 | 3 | . | . | 3 | -2.9
N#C/C(=C\c1ccc(-c2ccccc2)o1)C(=O)Nn1cnnc1 | -0.57 | 2 | . | . | -8 | 0.5
COc1ccc(C(=O)N2CCN(c3ccccn3)CC2)cc1 | 0.31 | 3 | . | 15 | -3 | 0.83
O=C(Nc1cccc(F)c1)NC1(C(=O)N2CCN3CCCC3C2)CCCCC1 (configuration not stated) | 0.29 | . | . | -1 | . | 0.014
C=CCn1c(SCC(=O)NCC2CCCO2)nc2scc(-c3ccco3)c2c1=O (configuration not stated) | 2.6* | 11 | 0.9 | 5 | 10 | -0.68
CC(C)C(=O)NCCc1nc2ccccc2n1CCCOc1ccc(Cl)cc1 | 1.9 | 24 | . | . | 2 | -5.6*
OC12CCCCC1C(c1ccc3c(c1)OCO3)N(Cc1ccc(F)cc1)CC2 (configuration not stated) | 0.64 | 2 | 0.9 | 0 | -2 | -5.9*
O=c1c2ccccc2nc(SCc2cccc(F)c2)n1Cc1ccco1 | 1.3 | 31* | 0.9 | 2 | 4 | -3.4
O=C(NCc1ccccc1)c1cccc(COc2ccccc2Cl)c1 | -0.45 | 27 | . | . | 2 | -6.5*
O=c1cc(CSc2nnnn2-c2ccccc2)nc2nc[nH]n12 | -0.42 | -1 | 0.9 | 4 | -11 | -0.91
C=C(C)c1cccc(C(C)(C)NC(=O)N2CCN(CC(N)=O)CC2)c1 | 0.95* | 6 | 0.9 | -12 | 1 | .
CC1(C)Cc2nc3sc4c(=O)n(CC(N)=O)cnc4c3cc2CO1 | . | 7 | . | . | -3 | .
COc1ccc(OC)c(NS(=O)(=O)c2ccc3c(c2)n(C)c(=O)n3C)c1 | 0.91 | 10 | 0.9 | 0 | -18 | -0.29
Cc1nccn1-c1c2c(c(C#N)c3nc4ccccc4n13)CCCC2 | . | . | 1 | -1 | . | .
CC(C)C(c1nnnn1C1CCCC1)N1CCCc2ccccc21 (configuration not stated) | -1.5 | 2 | 0.8 | -9 | -3 | -3.9*
O=C(CN(C(=O)Cn1nnc(-c2ccccc2F)n1)c1cccc2c1CCCC2)NCc1ccccc1 | 2.1 | 18 | . | . | 1 | -6.1*
O=S(=O)(Nc1ccncc1)c1ccc(Cl)cc1 | -0.73 | -1 | . | . | -4 | 0.063
